Measured values: the supplement of paper PMC11732987, “Enantioselective OTUD7B fragment discovery through chemoproteomics screening and high-throughput optimisation” (Communications Chemistry, 2025)

What was measured:
Assay in all cases: log2 ratio of Biotin-Ahx-Ub-VS probe labelling (fragment/DMSO); higher = less target engagement (more negative = stronger competition), active = hit call of the paper (q ≤ 0.05, log2 ratio ≤ -1)
Conditions in all cases: compound concentration: 200 uM; treatment time: 3 h
USP19 = biological target: T1, USP19 (UniProt O94966)
T1 sequence (whole entry): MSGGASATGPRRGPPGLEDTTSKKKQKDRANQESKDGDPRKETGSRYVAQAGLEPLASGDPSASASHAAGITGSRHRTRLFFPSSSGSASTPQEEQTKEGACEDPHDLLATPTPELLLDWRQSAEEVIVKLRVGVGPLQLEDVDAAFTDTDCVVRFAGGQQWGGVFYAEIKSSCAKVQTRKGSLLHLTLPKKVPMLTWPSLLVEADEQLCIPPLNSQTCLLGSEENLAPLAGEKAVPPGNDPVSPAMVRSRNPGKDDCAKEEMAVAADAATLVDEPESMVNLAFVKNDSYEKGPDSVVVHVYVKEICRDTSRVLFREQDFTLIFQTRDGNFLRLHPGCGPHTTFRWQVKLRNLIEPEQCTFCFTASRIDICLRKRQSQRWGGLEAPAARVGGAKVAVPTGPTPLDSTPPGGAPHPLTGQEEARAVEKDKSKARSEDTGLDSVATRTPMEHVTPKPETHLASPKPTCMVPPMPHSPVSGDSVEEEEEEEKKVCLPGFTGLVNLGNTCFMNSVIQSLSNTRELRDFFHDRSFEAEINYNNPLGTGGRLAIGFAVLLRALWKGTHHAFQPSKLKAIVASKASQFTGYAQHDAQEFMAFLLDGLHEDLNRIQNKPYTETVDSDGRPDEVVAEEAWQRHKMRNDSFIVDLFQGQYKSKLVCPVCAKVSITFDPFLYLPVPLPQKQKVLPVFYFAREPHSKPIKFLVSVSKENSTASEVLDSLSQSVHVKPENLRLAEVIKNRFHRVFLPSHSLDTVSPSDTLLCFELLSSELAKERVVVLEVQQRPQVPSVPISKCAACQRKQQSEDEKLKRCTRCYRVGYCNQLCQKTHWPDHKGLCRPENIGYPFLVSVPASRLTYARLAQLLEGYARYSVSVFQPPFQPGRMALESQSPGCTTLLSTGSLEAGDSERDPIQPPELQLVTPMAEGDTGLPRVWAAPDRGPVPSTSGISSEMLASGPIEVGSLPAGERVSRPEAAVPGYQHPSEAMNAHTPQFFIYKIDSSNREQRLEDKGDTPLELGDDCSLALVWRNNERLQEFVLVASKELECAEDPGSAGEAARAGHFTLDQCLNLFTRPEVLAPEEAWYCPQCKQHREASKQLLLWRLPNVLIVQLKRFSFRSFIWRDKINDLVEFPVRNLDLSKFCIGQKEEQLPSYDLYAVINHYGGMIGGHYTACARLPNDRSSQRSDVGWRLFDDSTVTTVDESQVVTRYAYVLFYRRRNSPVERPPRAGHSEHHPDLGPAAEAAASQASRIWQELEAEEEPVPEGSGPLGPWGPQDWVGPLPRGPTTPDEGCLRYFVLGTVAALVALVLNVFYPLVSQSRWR
How it was run: (§1)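 Average log2 ratios of fragment over vehicle were obtained by unpaired t-test from global-median-normalised Spectronaut label-free quantities. Proteins with ≥2 unique peptides were included. HEK293T lysate (495 µg per sample) was treated in triplicate with fragment at 200 µM or vehicle for 3 h, then with Biotin-Ahx-Ub-VS at 0.5 µM final for 1 h, and labelled DUBs were NeutrAvidin-enriched and run by diaPASEF LC-MS/MS.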

USP22 = biological target: T2, USP22 (UniProt Q9UPT9)
T2 sequence (whole entry): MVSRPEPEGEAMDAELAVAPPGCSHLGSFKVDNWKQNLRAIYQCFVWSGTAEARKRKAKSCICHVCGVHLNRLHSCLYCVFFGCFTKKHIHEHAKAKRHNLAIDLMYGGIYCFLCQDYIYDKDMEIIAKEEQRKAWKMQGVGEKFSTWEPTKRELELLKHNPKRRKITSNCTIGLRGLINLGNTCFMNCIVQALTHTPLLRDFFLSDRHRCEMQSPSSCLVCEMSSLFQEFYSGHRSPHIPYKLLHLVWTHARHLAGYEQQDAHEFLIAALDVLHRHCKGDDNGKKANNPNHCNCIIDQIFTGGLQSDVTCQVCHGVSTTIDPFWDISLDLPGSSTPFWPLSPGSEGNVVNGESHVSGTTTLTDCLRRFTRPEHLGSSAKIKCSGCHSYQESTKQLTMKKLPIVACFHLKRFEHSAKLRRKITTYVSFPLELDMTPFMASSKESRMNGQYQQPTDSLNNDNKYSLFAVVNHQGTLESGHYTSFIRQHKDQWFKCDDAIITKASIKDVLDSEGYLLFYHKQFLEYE
How it was run: as §1

USP24 = USP24 (UniProt Q9UPU5)
How it was run: as §1

USP25 = biological target: T3, USP25 (UniProt Q9UHP3)
T3 sequence (whole entry): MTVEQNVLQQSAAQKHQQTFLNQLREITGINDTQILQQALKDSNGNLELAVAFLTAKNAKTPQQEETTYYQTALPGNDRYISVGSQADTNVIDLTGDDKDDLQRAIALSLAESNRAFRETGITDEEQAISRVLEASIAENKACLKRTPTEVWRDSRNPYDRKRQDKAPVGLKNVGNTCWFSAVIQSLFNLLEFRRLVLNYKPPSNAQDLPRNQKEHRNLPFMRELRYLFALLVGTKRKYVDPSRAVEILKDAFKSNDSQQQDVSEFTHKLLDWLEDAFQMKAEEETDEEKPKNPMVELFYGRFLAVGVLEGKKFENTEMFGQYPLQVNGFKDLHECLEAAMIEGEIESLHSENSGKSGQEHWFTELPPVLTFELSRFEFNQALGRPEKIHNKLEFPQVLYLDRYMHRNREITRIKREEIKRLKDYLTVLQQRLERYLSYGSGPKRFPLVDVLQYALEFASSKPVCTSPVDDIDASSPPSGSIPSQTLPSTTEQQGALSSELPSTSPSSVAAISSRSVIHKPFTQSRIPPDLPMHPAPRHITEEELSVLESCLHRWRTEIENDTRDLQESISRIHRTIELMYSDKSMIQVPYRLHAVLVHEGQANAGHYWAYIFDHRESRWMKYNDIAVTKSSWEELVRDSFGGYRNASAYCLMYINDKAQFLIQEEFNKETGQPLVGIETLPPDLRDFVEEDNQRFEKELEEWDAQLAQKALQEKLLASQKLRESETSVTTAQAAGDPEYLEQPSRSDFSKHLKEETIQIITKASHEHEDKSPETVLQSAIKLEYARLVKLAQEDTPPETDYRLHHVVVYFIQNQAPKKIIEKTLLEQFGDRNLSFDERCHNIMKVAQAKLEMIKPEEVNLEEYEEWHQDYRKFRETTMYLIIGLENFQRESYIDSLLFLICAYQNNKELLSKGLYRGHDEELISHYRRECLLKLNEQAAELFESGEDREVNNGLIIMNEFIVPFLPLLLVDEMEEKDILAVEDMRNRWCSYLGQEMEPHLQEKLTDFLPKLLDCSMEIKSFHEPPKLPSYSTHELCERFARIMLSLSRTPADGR
How it was run: as §1

USP28 = biological target: T4, USP28 (UniProt Q96RU2)
T4 sequence (whole entry): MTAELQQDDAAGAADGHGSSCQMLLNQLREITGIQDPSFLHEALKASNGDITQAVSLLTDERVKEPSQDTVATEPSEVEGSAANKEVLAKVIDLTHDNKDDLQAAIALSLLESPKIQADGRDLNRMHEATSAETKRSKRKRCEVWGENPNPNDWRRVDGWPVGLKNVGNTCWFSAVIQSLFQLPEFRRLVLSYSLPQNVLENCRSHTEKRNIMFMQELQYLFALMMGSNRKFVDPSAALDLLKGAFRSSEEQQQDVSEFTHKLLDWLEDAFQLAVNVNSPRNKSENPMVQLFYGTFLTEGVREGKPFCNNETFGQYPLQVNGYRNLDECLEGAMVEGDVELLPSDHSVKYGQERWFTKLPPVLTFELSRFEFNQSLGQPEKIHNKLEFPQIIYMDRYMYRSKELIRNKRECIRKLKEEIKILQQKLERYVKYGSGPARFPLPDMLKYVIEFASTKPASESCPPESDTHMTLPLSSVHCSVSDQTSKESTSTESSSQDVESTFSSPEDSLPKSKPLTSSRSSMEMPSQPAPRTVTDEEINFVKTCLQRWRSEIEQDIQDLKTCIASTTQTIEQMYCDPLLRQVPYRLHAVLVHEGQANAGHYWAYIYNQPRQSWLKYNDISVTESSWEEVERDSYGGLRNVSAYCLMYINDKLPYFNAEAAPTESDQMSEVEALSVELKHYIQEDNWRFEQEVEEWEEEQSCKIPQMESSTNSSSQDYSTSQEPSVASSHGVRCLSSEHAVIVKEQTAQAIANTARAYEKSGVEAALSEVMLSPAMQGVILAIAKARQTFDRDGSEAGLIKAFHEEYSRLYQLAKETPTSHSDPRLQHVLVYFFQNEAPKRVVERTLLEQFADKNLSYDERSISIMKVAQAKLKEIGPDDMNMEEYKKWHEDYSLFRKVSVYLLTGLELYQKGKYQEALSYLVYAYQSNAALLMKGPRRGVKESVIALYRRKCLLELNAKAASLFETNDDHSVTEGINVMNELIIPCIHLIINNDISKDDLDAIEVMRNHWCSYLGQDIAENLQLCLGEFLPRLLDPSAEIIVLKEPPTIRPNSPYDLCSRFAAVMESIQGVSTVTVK
How it was run: as §1

Measured: log2 ratio of Biotin-Ahx-Ub-VS probe labelling

USP24, sequence (Q9UPU5 whole entry): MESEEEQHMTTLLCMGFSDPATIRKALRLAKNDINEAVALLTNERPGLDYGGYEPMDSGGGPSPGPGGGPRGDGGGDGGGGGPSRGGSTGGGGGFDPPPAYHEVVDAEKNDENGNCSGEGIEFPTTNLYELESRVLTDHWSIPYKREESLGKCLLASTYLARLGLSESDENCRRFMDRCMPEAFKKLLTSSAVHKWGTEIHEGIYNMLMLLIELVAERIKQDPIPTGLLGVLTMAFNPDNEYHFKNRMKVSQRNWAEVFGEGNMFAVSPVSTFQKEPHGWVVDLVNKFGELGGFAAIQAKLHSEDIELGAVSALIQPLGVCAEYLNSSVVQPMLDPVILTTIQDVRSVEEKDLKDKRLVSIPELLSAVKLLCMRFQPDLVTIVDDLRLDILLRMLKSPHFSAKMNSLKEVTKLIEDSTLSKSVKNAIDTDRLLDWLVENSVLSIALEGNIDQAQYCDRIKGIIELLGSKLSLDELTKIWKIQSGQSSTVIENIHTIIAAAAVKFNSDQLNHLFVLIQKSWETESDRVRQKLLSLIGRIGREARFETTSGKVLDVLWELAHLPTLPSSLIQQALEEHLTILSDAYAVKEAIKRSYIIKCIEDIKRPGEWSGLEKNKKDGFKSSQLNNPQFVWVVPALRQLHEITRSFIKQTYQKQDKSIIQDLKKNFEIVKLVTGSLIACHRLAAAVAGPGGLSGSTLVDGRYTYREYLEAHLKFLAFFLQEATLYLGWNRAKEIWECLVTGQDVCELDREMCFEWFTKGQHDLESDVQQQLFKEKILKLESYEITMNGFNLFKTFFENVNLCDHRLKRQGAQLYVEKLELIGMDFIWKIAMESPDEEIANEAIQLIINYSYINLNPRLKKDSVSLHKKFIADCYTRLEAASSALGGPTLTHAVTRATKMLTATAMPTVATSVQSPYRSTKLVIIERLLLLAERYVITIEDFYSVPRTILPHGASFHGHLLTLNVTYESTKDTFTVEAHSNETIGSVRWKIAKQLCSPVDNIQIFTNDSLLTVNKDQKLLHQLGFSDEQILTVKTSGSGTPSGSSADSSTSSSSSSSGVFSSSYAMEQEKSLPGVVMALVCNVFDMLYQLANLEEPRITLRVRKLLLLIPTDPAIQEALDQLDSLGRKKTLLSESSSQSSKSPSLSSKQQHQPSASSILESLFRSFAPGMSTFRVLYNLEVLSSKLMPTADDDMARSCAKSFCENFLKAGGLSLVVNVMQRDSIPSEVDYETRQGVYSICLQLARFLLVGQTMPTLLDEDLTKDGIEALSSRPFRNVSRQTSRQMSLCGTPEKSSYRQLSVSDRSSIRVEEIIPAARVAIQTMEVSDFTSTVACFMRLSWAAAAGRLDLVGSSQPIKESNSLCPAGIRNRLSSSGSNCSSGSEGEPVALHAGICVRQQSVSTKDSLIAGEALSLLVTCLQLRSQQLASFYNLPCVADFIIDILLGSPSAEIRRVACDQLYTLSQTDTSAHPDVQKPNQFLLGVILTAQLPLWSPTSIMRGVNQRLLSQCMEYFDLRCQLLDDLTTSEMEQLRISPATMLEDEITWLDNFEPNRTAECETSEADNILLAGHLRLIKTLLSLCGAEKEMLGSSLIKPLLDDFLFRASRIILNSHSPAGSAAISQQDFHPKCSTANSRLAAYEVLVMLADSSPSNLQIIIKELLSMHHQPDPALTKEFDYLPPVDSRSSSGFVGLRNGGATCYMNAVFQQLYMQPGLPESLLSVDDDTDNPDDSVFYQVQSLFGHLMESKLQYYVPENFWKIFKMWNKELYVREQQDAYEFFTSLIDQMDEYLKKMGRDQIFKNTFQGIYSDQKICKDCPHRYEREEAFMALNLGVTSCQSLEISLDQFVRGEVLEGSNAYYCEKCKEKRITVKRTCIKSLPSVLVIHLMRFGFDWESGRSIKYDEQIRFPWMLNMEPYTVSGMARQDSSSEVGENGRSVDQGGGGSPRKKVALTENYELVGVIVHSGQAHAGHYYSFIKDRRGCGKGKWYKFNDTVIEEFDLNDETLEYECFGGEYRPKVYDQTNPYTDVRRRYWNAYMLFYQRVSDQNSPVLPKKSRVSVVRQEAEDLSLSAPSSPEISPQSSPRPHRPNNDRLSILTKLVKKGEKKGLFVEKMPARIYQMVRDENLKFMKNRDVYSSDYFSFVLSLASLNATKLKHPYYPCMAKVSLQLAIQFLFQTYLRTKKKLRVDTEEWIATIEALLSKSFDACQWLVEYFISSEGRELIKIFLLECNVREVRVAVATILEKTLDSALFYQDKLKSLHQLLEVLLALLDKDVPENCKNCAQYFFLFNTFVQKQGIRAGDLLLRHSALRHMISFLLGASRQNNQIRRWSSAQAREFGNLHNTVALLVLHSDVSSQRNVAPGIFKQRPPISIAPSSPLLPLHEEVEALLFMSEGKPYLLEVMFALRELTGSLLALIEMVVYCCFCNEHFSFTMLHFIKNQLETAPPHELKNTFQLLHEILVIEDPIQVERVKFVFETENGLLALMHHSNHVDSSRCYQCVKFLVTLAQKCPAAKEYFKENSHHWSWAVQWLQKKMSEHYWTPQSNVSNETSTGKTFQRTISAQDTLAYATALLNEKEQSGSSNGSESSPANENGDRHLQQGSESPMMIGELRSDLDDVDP

O=C(CCl)N1CCCN(C(=O)c2ccc(Cl)cc2)CC1
inactive: USP19 -0.449 | USP22 -0.095 | USP24 -0.433 | USP25 -0.628 | USP28 -0.618
